Values without a mark were called inactive. Active and inactive are the calls of the source. Rule as the data show it, unless noted: active = inhibition above about 25%; inactive = the rest.
Molecular target: Nuclear receptor coactivator 1 (Homo sapiens) (UniProt Q15788)
Assay: NCOA1 GAL4-fusion reporter inhibition – cell-based, luminescence, quadruplicate, confirmation (AID 588820;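 active = mean inhibition above 46.68%, the untreated control wells mean plus 3 SD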;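 also: 0% = DMSO wells and 100% = gossypol 36 µM treated wells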)
Conditions: HEK293 GAL4-SRC1 luciferase reporter, at 3.6 µM, stronger effect = higher value

Sequence of Nuclear receptor coactivator 1 (Homo sapiens) (Q15788 whole entry, looked up, the tested form may be a part): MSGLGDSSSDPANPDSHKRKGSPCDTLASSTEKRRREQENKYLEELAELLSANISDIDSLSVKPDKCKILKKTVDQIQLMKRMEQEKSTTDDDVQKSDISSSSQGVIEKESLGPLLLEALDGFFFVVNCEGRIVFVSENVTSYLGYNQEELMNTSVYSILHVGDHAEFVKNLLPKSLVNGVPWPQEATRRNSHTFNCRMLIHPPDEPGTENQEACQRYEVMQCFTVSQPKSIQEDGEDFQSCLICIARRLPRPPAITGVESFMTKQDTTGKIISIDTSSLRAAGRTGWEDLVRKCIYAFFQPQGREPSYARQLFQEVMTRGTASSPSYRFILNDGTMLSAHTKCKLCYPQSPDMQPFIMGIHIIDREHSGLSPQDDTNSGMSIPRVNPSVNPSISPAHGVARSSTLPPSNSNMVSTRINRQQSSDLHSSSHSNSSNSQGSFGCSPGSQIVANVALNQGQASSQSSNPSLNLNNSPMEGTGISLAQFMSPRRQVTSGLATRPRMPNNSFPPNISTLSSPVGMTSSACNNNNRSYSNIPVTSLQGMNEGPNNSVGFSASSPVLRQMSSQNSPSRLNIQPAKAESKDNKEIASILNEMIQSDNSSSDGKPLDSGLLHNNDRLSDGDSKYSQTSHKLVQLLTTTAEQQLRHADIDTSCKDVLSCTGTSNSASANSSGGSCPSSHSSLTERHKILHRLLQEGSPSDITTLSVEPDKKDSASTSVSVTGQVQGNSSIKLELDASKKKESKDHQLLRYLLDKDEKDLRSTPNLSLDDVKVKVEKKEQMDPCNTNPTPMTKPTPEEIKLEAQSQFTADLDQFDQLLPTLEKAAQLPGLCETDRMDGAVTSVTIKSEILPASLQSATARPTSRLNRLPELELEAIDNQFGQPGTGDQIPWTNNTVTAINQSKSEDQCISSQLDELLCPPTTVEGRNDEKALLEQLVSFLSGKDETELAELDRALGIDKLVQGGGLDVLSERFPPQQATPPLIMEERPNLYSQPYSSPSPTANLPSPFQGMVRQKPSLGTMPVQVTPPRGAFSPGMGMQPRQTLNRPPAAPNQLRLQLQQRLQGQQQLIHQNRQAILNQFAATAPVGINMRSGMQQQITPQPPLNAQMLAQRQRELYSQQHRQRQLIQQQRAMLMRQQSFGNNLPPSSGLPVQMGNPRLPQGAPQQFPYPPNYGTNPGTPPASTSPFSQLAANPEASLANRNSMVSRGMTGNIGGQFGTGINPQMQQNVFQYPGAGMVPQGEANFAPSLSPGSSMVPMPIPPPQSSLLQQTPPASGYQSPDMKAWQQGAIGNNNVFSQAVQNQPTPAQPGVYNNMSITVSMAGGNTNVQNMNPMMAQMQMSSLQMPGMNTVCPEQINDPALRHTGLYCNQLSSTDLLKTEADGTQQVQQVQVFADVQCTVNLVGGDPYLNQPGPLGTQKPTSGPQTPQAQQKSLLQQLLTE

Question: For `CCOc1ccc(-n2c(C)c(C(C)=O)c3cc(O)ccc32)cc1`, which inhibition is on record?
Answer: 60.8% (active)

Question: For `CCc1nc(Cl)c(C#N)c2c1CCCC2`, which inhibition is on record?
Answer: 34.8%

Question: Which inhibition does the source give for `COc1cc2cncc(Cc3ccc(Cl)cc3)c2cc1OC` here?
Answer: 56.2% (active)

Question: For `COc1ccc(C(=O)N/N=C/c2cc(Br)ccc2O)cc1OC`, which inhibition is on record?
Answer: 22%

Question: Which inhibition does the source give for `Cc1cc(C)nc(/N=C(\N)Nc2ccc(-c3ccccc3)cc2)n1` here?
Answer: 21.7%

Question: For `O=C1CC(c2ccc3c(c2)OCO3)Sc2nc3ccccc3n21` (stereo not given), which inhibition is on record?
Answer: -110%

Question: With `COc1cc(Cl)cc(/C=N\NC(=O)c2ccc3c(c2)OCO3)c1O` as the compound, how does the inhibition read?
Answer: 30.5%

Question: Which inhibition does the source give for `O=C(NNC1=Nc2cccc3cccc1c23)c1ccccc1Br` here?
Answer: 14.2%

Question: With `O=C(Nc1ccc(Cn2cccn2)cc1)c1ccc(COc2cccc(Br)c2)cc1` as the compound, how does the inhibition read?
Answer: -34.7%

Question: Which inhibition does the source give for `Cc1cn([C@@H](CCCCNC(=O)OC(C)(C)C)C(=O)NCCCCCCCCCCC(=O)N2CCN(C(=O)OC(C)(C)C)CC2)nn1` here?
Answer: 4.04%

Question: With `O=C(Nc1ccc(N2CCN(C(=O)c3ccc(Cl)cc3)CC2)cc1)c1ccc2c(c1)OCCO2` as the compound, how does the inhibition read?
Answer: 1.25%

Question: For `Cc1ccc2nc(-c3ccncc3)c(NC3CCCC3)n2c1`, which inhibition is on record?
Answer: 27.3%

Question: Which inhibition does the source give for `O=C(NCc1ccc(Cl)cc1)c1csc(-c2cccnc2)n1` here?
Answer: 10.2%

Question: Which inhibition does the source give for `COc1ccc(-n2cnc3c(sc4nccc(N(C)C)c43)c2=O)cc1` here?
Answer: 33.3%

Question: With `O=C(N/N=C/c1sc(N2CCOCC2)nc1-c1ccccc1)c1cccc(S(=O)(=O)N2CCCC2)c1` as the compound, how does the inhibition read?
Answer: 50.8% (active)

Question: Which inhibition does the source give for `Oc1ccc(-c2n[nH]c(=S)n2-c2ccc3c(c2)OCCO3)c(O)c1` here?
Answer: 20.9%

Question: For `Nc1nc(CCl)nc(Nc2cccc3ccccc23)n1`, which inhibition is on record?
Answer: 16.1%

Question: For `N#Cc1c2ccc(O)cc2n2ccccc12`, which inhibition is on record?
Answer: 42.8%

Question: Which inhibition does the source give for `Nc1ccn([C@@H]2O[C@H](CO)[C@@H](O)C2O)c(=O)n1` (stereo not given in full) here?
Answer: 32.5%

Question: With `CC(C)CC(=O)/C(=C\c1ccc(Cl)cc1Cl)n1cncn1` as the compound, how does the inhibition read?
Answer: 14.1%

Question: For `CN(C)/C=C/C(=O)c1ccc2noc(-c3ccccc3)c2c1`, which inhibition is on record?
Answer: 41.3%

Question: Which inhibition does the source give for `Cc1nc2c(-c3ccc(Cl)cc3)c(C)[nH]n2c(=O)c1Cc1ccccc1` here?
Answer: 24.5%

Question: For `Cc1nc(N2CCC(C(N)=O)CC2)c2c(-c3cccs3)csc2n1`, which inhibition is on record?
Answer: 34.9%

Question: With `COc1ccc(-c2csc3ncnc(NCCCO)c23)cc1` as the compound, how does the inhibition read?
Answer: 50.2% (active)

Question: Which inhibition does the source give for `CC(C)(C)c1cc(C(=O)N/N=C/c2ccc(O)cc2)n(-c2ccccc2)n1` here?
Answer: 20.3%

Question: Which inhibition does the source give for `COc1ccc(-c2cn[nH]c2-c2ccc(OC)cc2)cc1` here?
Answer: 38.7%

Question: For `C[n+]1c2n(c3ccccc31)N=C(c1ccccc1)CS2`, which inhibition is on record?
Answer: -2.14%

Question: With `CCOc1cc(Br)cc(/C=N/NC(=O)c2cccnc2)c1O` as the compound, how does the inhibition read?
Answer: 27.3%

Question: Which inhibition does the source give for `O=C(N/N=C/c1c(O)ccc2ccccc12)c1cccc(C(F)(F)F)c1` here?
Answer: 60.8% (active)

Question: Which inhibition does the source give for `COc1cc(/C=C2\SC(N)=NC2=O)cc(OC)c1` here?
Answer: 34.7%

Question: Which inhibition does the source give for `CCCCOC(=O)c1[nH]c2c(c1C)C(=O)CC(c1cc(OC)c(OC)c(OC)c1)C2` (stereo not given) here?
Answer: -1.5%

Question: For `COc1ccc2[nH]c(=O)c(CN(CCN3CCCC3)C(=O)Nc3ccccc3Cl)cc2c1`, which inhibition is on record?
Answer: 36%

Question: For `COc1ccc(CN(C)C(=O)c2ccc(OCC(=O)Nc3cccc(C(F)(F)F)c3)c(OC)c2)cc1`, which inhibition is on record?
Answer: 2.4%

Question: Which inhibition does the source give for `O=C(NC1CCCCCCC1)C1c2ccccc2C(=O)N1Cc1cccs1` (stereo not given) here?
Answer: 4.81%

Question: With `Cc1c2ccncc2cc2c1[nH]c1ccccc12` as the compound, how does the inhibition read?
Answer: 48.4% (active)

Question: For `COc1ccc(-c2cnc(N)nc2-c2ccc(OC)cc2O)cc1`, which inhibition is on record?
Answer: 29.7%

Question: Which inhibition does the source give for `O=[N+]([O-])c1ccc(O)c(/C=N/Nc2ccccn2)c1` here?
Answer: 60.6% (active)

Question: For `Cc1nc(N)c(CC(Br)CBr)c(Cl)n1` (stereo not given), which inhibition is on record?
Answer: 44.4%

Question: With `O=C(N/N=C/c1cc([N+](=O)[O-])ccc1O)c1cccc(N2CCCC2=O)c1` as the compound, how does the inhibition read?
Answer: 34.5%

Question: For `OCCN1CCN(C(=S)c2ccc(-c3ccccc3)cc2)CC1`, which inhibition is on record?
Answer: 36.8%

Test system: not listed separately
Assay: repression of VP16-driven luciferase reporter – cell-based, luminescence, high throughput, counter-screen for SRC1 inhibitor project (AID 588824)
Conditions: cell-based VP16 transactivation luciferase luminescence; at 3.6 µM; stronger effect = higher value

Question: With `CCOc1ccc(-n2c(C)c(C(C)=O)c3cc(O)ccc32)cc1` as the compound, how does the inhibition read?
Answer: 48.2% (active)

Question: Which inhibition does the source give for `CCc1nc(Cl)c(C#N)c2c1CCCC2` here?
Answer: 28.9% (active)

Question: For `COc1cc2cncc(Cc3ccc(Cl)cc3)c2cc1OC`, which inhibition is on record?
Answer: 39.4% (active)

Question: For `COc1ccc(C(=O)N/N=C/c2cc(Br)ccc2O)cc1OC`, which inhibition is on record?
Answer: 42.5% (active)

Question: Which inhibition does the source give for `Cc1cc(C)nc(/N=C(\N)Nc2ccc(-c3ccccc3)cc2)n1` here?
Answer: 30.1% (active)

Question: For `O=C1CC(c2ccc3c(c2)OCO3)Sc2nc3ccccc3n21` (stereo not given), which inhibition is on record?
Answer: -73.2%

Question: Which inhibition does the source give for `COc1cc(Cl)cc(/C=N\NC(=O)c2ccc3c(c2)OCO3)c1O` here?
Answer: 33.6% (active)

Question: With `O=C(NNC1=Nc2cccc3cccc1c23)c1ccccc1Br` as the compound, how does the inhibition read?
Answer: 17.2%

Question: Which inhibition does the source give for `O=C(Nc1ccc(Cn2cccn2)cc1)c1ccc(COc2cccc(Br)c2)cc1` here?
Answer: 30.4% (active)

Question: For `Cc1cn([C@@H](CCCCNC(=O)OC(C)(C)C)C(=O)NCCCCCCCCCCC(=O)N2CCN(C(=O)OC(C)(C)C)CC2)nn1`, which inhibition is on record?
Answer: 41.8% (active)

Question: With `O=C(Nc1ccc(N2CCN(C(=O)c3ccc(Cl)cc3)CC2)cc1)c1ccc2c(c1)OCCO2` as the compound, how does the inhibition read?
Answer: 42.5% (active)

Question: For `Cc1ccc2nc(-c3ccncc3)c(NC3CCCC3)n2c1`, which inhibition is on record?
Answer: 25.7% (active)

Question: Which inhibition does the source give for `O=C(NCc1ccc(Cl)cc1)c1csc(-c2cccnc2)n1` here?
Answer: 7.38%

Question: With `COc1ccc(-n2cnc3c(sc4nccc(N(C)C)c43)c2=O)cc1` as the compound, how does the inhibition read?
Answer: 11.8%

Question: With `O=C(N/N=C/c1sc(N2CCOCC2)nc1-c1ccccc1)c1cccc(S(=O)(=O)N2CCCC2)c1` as the compound, how does the inhibition read?
Answer: 72% (active)

Question: Which inhibition does the source give for `Oc1ccc(-c2n[nH]c(=S)n2-c2ccc3c(c2)OCCO3)c(O)c1` here?
Answer: 43.7% (active)

Question: For `Nc1nc(CCl)nc(Nc2cccc3ccccc23)n1`, which inhibition is on record?
Answer: 18.8%

Question: Which inhibition does the source give for `N#Cc1c2ccc(O)cc2n2ccccc12` here?
Answer: 11.9%

Question: With `Nc1ccn([C@@H]2O[C@H](CO)[C@@H](O)C2O)c(=O)n1` (stereo not given in full) as the compound, how does the inhibition read?
Answer: 19.4%

Question: For `CC(C)CC(=O)/C(=C\c1ccc(Cl)cc1Cl)n1cncn1`, which inhibition is on record?
Answer: 55.6% (active)

Question: With `CN(C)/C=C/C(=O)c1ccc2noc(-c3ccccc3)c2c1` as the compound, how does the inhibition read?
Answer: 33.7% (active)

Question: With `Cc1nc2c(-c3ccc(Cl)cc3)c(C)[nH]n2c(=O)c1Cc1ccccc1` as the compound, how does the inhibition read?
Answer: 22.1%

Question: With `Cc1nc(N2CCC(C(N)=O)CC2)c2c(-c3cccs3)csc2n1` as the compound, how does the inhibition read?
Answer: 18.9%

Question: With `COc1ccc(-c2csc3ncnc(NCCCO)c23)cc1` as the compound, how does the inhibition read?
Answer: 49.8% (active)

Question: Which inhibition does the source give for `CC(C)(C)c1cc(C(=O)N/N=C/c2ccc(O)cc2)n(-c2ccccc2)n1` here?
Answer: 13.7%

Question: For `COc1ccc(-c2cn[nH]c2-c2ccc(OC)cc2)cc1`, which inhibition is on record?
Answer: 33.8% (active)

Question: For `C[n+]1c2n(c3ccccc31)N=C(c1ccccc1)CS2`, which inhibition is on record?
Answer: 35.1% (active)

Question: Which inhibition does the source give for `CCOc1cc(Br)cc(/C=N/NC(=O)c2cccnc2)c1O` here?
Answer: 36.9% (active)

Question: Which inhibition does the source give for `O=C(N/N=C/c1c(O)ccc2ccccc12)c1cccc(C(F)(F)F)c1` here?
Answer: 77.4% (active)

Question: With `COc1cc(/C=C2\SC(N)=NC2=O)cc(OC)c1` as the compound, how does the inhibition read?
Answer: 18.9%

Question: With `CCCCOC(=O)c1[nH]c2c(c1C)C(=O)CC(c1cc(OC)c(OC)c(OC)c1)C2` (stereo not given) as the compound, how does the inhibition read?
Answer: 32.1% (active)

Question: With `COc1ccc2[nH]c(=O)c(CN(CCN3CCCC3)C(=O)Nc3ccccc3Cl)cc2c1` as the compound, how does the inhibition read?
Answer: 18.6%

Question: With `COc1ccc(CN(C)C(=O)c2ccc(OCC(=O)Nc3cccc(C(F)(F)F)c3)c(OC)c2)cc1` as the compound, how does the inhibition read?
Answer: 20.5%

Question: With `O=C(NC1CCCCCCC1)C1c2ccccc2C(=O)N1Cc1cccs1` (stereo not given) as the compound, how does the inhibition read?
Answer: 9.14%

Question: Which inhibition does the source give for `Cc1c2ccncc2cc2c1[nH]c1ccccc12` here?
Answer: 19.9%

Question: Which inhibition does the source give for `COc1ccc(-c2cnc(N)nc2-c2ccc(OC)cc2O)cc1` here?
Answer: 18.4%

Question: Which inhibition does the source give for `O=[N+]([O-])c1ccc(O)c(/C=N/Nc2ccccn2)c1` here?
Answer: 37.1% (active)

Question: For `Cc1nc(N)c(CC(Br)CBr)c(Cl)n1` (stereo not given), which inhibition is on record?
Answer: 28.9% (active)

Question: For `O=C(N/N=C/c1cc([N+](=O)[O-])ccc1O)c1cccc(N2CCCC2=O)c1`, which inhibition is on record?
Answer: 4.04%

Question: Which inhibition does the source give for `OCCN1CCN(C(=S)c2ccc(-c3ccccc3)cc2)CC1` here?
Answer: 6.4%

Reference: PubChem BioAssay
